Data reported in PubChem BioAssay (Tox21).
Results filed as inconclusive are left out. Unmarked numbers belong to inactive results. Calls come from the whole dose curve; as a rule, active = well fitted curve in the direction sought with a large enough effect in the signal ratio in the repeat runs (not every such curve was filed as active); inconclusive = weak or mixed curves, or a change in a side signal; inactive = no such curve, though single readings can be large or run the other way; the % refers to the signal ratio.

assay: qHTS assay to identify small molecule agonists of the NFkB signaling pathway (AID 1159509); details: NFkB-bla ME-180 cells, beta-lactamase FRET ratio, 5 h; series mostly up to 61 µM; activation: at the top concentration
Description: National Center for Advancing Translational Sciences [NCATS]
NIH Chemical Genomics Center [NCGC]
U.S. Environmental Protection Agency [EPA]
National Institutes of Environmental Health Sciences [NIEHS]
National Toxicology Program [NTP]
U.S. Food and Drug Administration [FDA]
Transcription factors and their stimulated target gene expression play pivotal roles across many cellular processes including responses to environmental stimuli. Proper regulation of associated pathways is critical to maintain cell health and function. Constitutive activation of transcription factor pathways has been implicated in tumors as it may block cellular functions such as apoptosis and lead to invasion and metastasis. One important transcription factor that stimulates gene expression in response to cytokines, UV radiation, and other stimuli is nuclear factor-kappa B (NFkB). To measure activation of the NFkB pathway, the CellSensor NFkB-bla ME-180 cell line (Life Technologies, Carlsbad, CA) that stably expresses beta-lactamase reporter gene under the regulation of a NF-kB response element was used. This assay allows measurement of the NFkB pathway activity induced by compounds in a ME-180 cell line. This system quantitates NF-kB activity using a FRET-based assay system where beta-lactamase expression disrupts FRET, allowing for fluorescent measurement of activity. This cell line has been used to screen the Tox21 10K compound library and to identify compounds that induce the NFkB pathway activity.
Tox21 Assay Protocol Summary:
NFkB-bla ME-180 cells were dispensed at 2,000 cells/6 uL of assay medium per well into black wall/clear-bottom 1536-well plates using a Multidrop Combi (ThermoFisher Scientific, Waltham, MA) dispenser. After the assay plates were incubated at 37 C and 5% CO2 for an overnight, 23 nL of compounds dissolved in DMSO, positive controls or DMSO only was transferred to the assay plate by a Pintool station (Kalypsys, San Diego, CA). The assay plates were incubated at 37 C and 5% CO2 for 5 hr. One uL of LiveBLAzer B/G FRET substrate (Life Technologies) was added using a Flying Reagent Dispenser (Aurora Discovery, San Diego, CA) and the plates were incubated at room temperature for 1.5 hr. Fluorescence intensity (405 nm excitation, 460 nm and 530 nm emissions) was measured using an Envision plate reader (PerkinElmer, Shelton, CT).
% is set by controls: 0 for no effect and ±100 for the full control effect.

Compound | activation
Cc1cn([C@H]2C[C@H](F)[C@@H](CO)O2)c(=O)[nH]c1=O | 0.0404%
Nc1ccc(S(=O)(=O)NCc2ccccc2)cc1 | 0.0534%
Oc1ccc2c(c1)Cc1ccccc1-2 | 1.08%
O=C(O)CCC(=O)c1ccc(-c2ccccc2)cc1 | -0.174%
O=[N+]([O-])C1(Br)COCOC1 | -0.0869%
CC(=O)NNC(C)=O | -0.0919% [at 78.8 µM]
CC(C)C(=O)OCCOc1ccccc1 | 0.133%
O=C(C(=O)c1ccco1)c1ccco1 | -0.0243% [at 78.8 µM]
CC(C)C(O)C(C)(C)CO (stereo not given) | 0.187% [at 78.8 µM]
CCCCCCOC(=O)CCCCC | 0.0254%
CC(C)Cc1ccc(CC(=O)O)cc1 | -0.316%
COc1ccc(-c2cc(=S)ss2)cc1 | -0.771%
NC(=O)CCCCC(N)=O | 0.884% [at 78.8 µM]
CC(C)CC(O)CC(C)C | 0.312%
COC(C)(C)OC | -0.251%
Nc1nc2ccc(OC(F)(F)F)cc2s1 | -0.0021%
C[C@@H]1[C@H](O)[C@@H](C)/C=C/C=C\C=C\C=C\C=C\C=C\C=C\[C@H](O[C@@H]2O[C@H](C)[C@@H](O)[C@H](N)[C@@H]2O)C[C@@H]2O[C@](O)(C[C@@H](O)C[C@@H](O)[C@H](O)CC[C@@H](O)C[C@@H](O)CC(=O)O[C@H]1C)C[C@H](O)[C@H]2C(=O)O (stereo in doubt) | 0.316%
c1ccc2sc(SSc3nc4ccccc4s3)nc2c1 | -0.511% [at 28.5 µM]
Cc1ccc(S(=O)(=O)NC(=O)NC2CCCCC2)cc1 | -0.0768%
O=C(O)c1cccc(C[C@@H]2COc3ccc(OCc4nc5cc(F)ccc5s4)cc3[C@@H]2O)c1 | -0.0062%

Compound | activation
CCOC(=O)C(C)O (stereo not given) | 0.5% [at 78.8 µM]
CCCCOCCOC(=O)c1cccnc1 | 0.94%
C=Cc1ccc(OC(C)=O)cc1 | -0.573%
O=NN(CCCl)C(=O)NCCCl | -0.198%
CC(C)COC(=O)c1ccc(O)cc1 | 1.05%
C[C@H](CS)C(=O)N1CCC[C@H]1C(=O)O | -0.616%
CCCCCCCCCCCCCCCC(=O)OCC | -0.677%
C=CCOC(=O)COCCC(C)C | 0.11%
O=C1c2ccccc2C(=O)c2c(O)ccc(O)c21 | 0.0286%
CC(C(=O)O)c1ccc(C(=O)c2cccs2)cc1 (stereo not given) | -0.427%
COc1ccc2nc(S(=O)Cc3ncc(C)c(OC)c3C)[nH]c2c1 (stereo not given) | -0.0282%
CCN(CC)CC(=O)Nc1c(C)cccc1C(=O)OC | 0.343%
Cc1cccc2sc(N)nc12 | -0.418% [at 78.8 µM]
Cc1ccc(Nc2c(F)cccc2Cl)c(CC(=O)O)c1 | 0.162%
CC[C@@H](CO)NCCN[C@@H](CC)CO | 1.04%
O=C(CCS)OCC(COC(=O)CCS)(COC(=O)CCS)COC(=O)CCS | 0.884%
CCOC(=O)c1ccc(NC(=O)CN2CCCCC2)cc1 | -0.188%
CC12CC3CC(C)(C1)CC(N)(C3)C2 | -0.133%
CC1C(C)(C)C2=C(C(=O)CCC2)C1(C)C (stereo not given) | 0.3%
Cc1ccccc1S(N)(=O)=O | 0.309%
